These results are taken from PubChem BioAssay AID1259415 (National Center for Advancing Translational Sciences (NCATS), 2018).

Several values for one entry are separate records, joined by “and”; a condition that tells them apart may be missing. Identical values can stand only once. The campaign covered roughly 410,000 compounds. About 18,000 (4.4%) were called active. Another 7% or so got no clear call; they are omitted. Rule as the data show it: active = activity change below about -60%; inconclusive = no clear call, values can overlap the other calls; inactive = above about -39%. What follows is part of a selection rich in actives, with near analogues and random picks from the rest. Where a structure was tested more than once in an assay, its records may differ in their call.
% is scaled to controls: 0 for no effect and ±100 for the full control effect.

The test is described as follows: qHTS Assay for inhibitors of the human cytomegalovirus (HCMV). The note with it: HFF cells, HCMV-luciferase reporter, 72 h; at 57.5 µM; stronger effect = lower value. The essentials:
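Human foreskin fibroblasts infected with luciferase-reporter HCMV at MOI 1 PFU/cell, compounds at two doses. Luciferase measured 72 h post infection; normalized to buffer-only basal and Salinomycin (10uM) controls.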
Take `CCOc1ccc(NCCC(=O)c2ccc3c(c2)OCO3)cc1`: the activity change, negative = inhibition was -3.98% (inactive).
The figure for `c1cncc(CNCCc2c[nH]c3ccccc23)c1` is -8.49% (inactive); for `Clc1ccc2nc(-c3ccccc3)nc(C(Cl)Cl)c2c1` it is -78.3% (active).
In the case of `CCCN(CCC)C(=O)Cn1c(=O)n(-c2ccc(Cl)cc2)c(=O)c2c3c(sc21)CCCCC3` it was 7.98% (inactive).
The figure for `CCOC(=O)Nc1ccc2c(c1)N(C(=O)CCCl)c1ccccc1[S@]2=O` is -102% (active).
For `Cc1cc(NC(=O)C(C)SCC(=O)Nc2cccc(S(=O)(=O)N3CCCCCC3)c2)no1` (stereo unspecified), the activity change, negative = inhibition is -103% (active).
For `CCC(Sc1nc2n[nH]c(C)c2c(=N)n1-c1ccccc1Cl)C(=O)N(CC)CC` (stereo unspecified), the activity change, negative = inhibition is 10.8% (inactive).
Regarding `Cc1ccc2nc(CN3CCN(S(=O)(=O)c4ccc(C)c(C)c4)CC3)oc2c1`, the activity change, negative = inhibition was 1.05% (inactive).
In the case of `Cc1ccccc1N1CCN(C(=O)c2cccnc2)CC1` it was -6.56% (inactive).
In the case of `COc1ccc(NC2=CC(=S)NC(C)(C)C2)cc1` it was 42.8% (inactive); in that of `Cc1ccc(OCC(=O)Nc2ccc(Cl)c(-c3nc4ccccc4[nH]3)c2)cc1C`, -26.2% (inactive).
For the molecule `CCc1nc(C)cn1S(=O)(=O)c1cc(OC)c(C)cc1C`, the activity change, negative = inhibition is -33.9% (inactive).
In the case of `Cc1oc2ccc(O)c(CN3CCCCC3)c2c1C(=O)Nc1cccc(C(F)(F)F)c1` it was -76.5% (active); in that of `CC(C)=C1N(S(=O)(=O)C(F)(F)F)CCC12CN(C)c1ccccc12` (stereo unspecified), -18.4% (inactive).
Regarding `CC(C)CCn1c(=O)c2c(nc3n2CCCN3Cc2ccccc2)n(C)c1=O`, the activity change, negative = inhibition is -22.4% (inactive).
In the case of `CCOc1ncccc1C(=O)Nc1ccc(S(=O)(=O)Nc2nc(C)cc(C)n2)cc1` it was 4.63% (inactive); in that of `CCC(c1nnnn1C1CCCC1)N(Cc1cccs1)Cc1cc2cccc(C)c2[nH]c1=O` (stereo unspecified), -63.3% (active).
In the case of `CC1CCCCN1S(=O)(=O)c1ccc(F)c(C(=O)Nc2ccccc2C(F)(F)F)c1` (stereo unspecified), the activity change, negative = inhibition was 11% (inactive).
In the case of `CCOC(=O)CCC(=O)OCC(=O)NC(C)C1CC2CCC1C2` (stereo unspecified) it was -99.5% (active).
In the case of `CCc1ccccc1NC(=O)c1cnn(-c2ccc(F)cc2)c1C1CCNCC1` it was 2.44% (inactive); in that of `Cc1ccc(-n2nc(CO)c(C(=O)NCCc3ccccc3)n2)cc1`, 18.9% (inactive).
In the case of `CC1(C(=O)NNC(=S)NCC2CCCO2)CC1(Cl)Cl` (stereo unspecified) it was -5.76% (inactive); in that of `Cc1cc(N2C(=O)C(=O)/C(=C(/O)c3ccccc3)C2c2cccc(Br)c2)no1` (stereo unspecified), -20.6% (inactive).
For `Cc1ccc(CNC(=O)Cn2c(=O)ccc3cc(S(=O)(=O)N4CCCC4)ccc32)cc1`, the activity change, negative = inhibition is -10.3% (inactive).
In the case of `Cc1ccc2nc(COc3cccc(NC(=O)c4ccccc4Cl)c3)cc(=O)n2c1` it was 0.182% (inactive); in that of `COc1ccc(NC(=O)Nc2cccc(-c3noc(C)n3)c2)cc1`, -15.1% (inactive); in that of `O=C(CCN1CCCO1)N1CCCC(N2CCN(c3cccc(C(F)(F)F)c3)CC2)C1` (stereo unspecified), 69.3% (inactive).
In the case of `CCN(C(=O)c1ccc(Br)cc1)c1ccccc1` it was 7.23% (inactive); in that of `COc1ccc(OC)c(C2C3=C(N=c4s/c(=C\c5cccc(O)c5)c(=O)n42)c2ccccc2CC3)c1` (stereo unspecified), -92.5% (active).
With `Cc1ccc(-c2nnc(Nc3ccc(OCC(N)=O)cc3)c3ccccc23)cc1S(=O)(=O)NCC1CCCO1` (stereo unspecified), the activity change, negative = inhibition was -19.2% (inactive).
The figure for `COc1cccc(-c2nnc(SCC(=O)N3CCC(C)CC3)o2)c1` is -9.59% (inactive); for `O=C(COc1ccc(Br)cc1)OCC(=O)c1ccc[nH]1` it is 42.3% (inactive).
In the case of `COc1ccc(CNC(=O)c2ccc3c(O)c(S(=O)(=O)c4ccccc4)c(=O)[nH]c3c2)cc1` it was 6.38% (inactive); in that of `COC(=O)C1=CN(c2c(C)cc(C)cc2C)C(N)=C(C#N)C1c1cccc(F)c1` (stereo unspecified), -18.9% (inactive).
As to `CCCCCCOc1ccc(OC(=O)c2cccnc2)cc1`, the activity change, negative = inhibition was -79.3% (active).
The figure for `CSc1cccc(NC(=O)CN2C(=O)CCc3cc(S(=O)(=O)N4CCCCC4)ccc32)c1` is 23.2% (inactive); for `CC1CCCN(Cc2nc3c(c(=O)n(C)c(=O)n3C)n2CC(=O)c2ccccc2)C1` (stereo unspecified) it is -14.9% (inactive); for `CCOC(=O)C1CCN(C(=O)COc2cccc3ccccc23)CC1` it is -33.6% (inactive).
The figure for `Cc1ccc(N2C(=O)C(CC(=O)Nc3cccc(F)c3)N(CCc3ccncc3)C2=O)cc1` (stereo unspecified) is -29.9% (inactive); for `COc1ccc(Cc2nc3ccc(C(=O)NCc4ccc(OC)cc4OC)cc3o2)cc1` it is -12.1% (inactive).
In the case of `CCC(=O)N1CCc2cc(S(=O)(=O)NC(Cc3ccccc3)C(=O)NCc3ccc(C)cc3)ccc21` (stereo unspecified), the activity change, negative = inhibition is 5.04% (inactive).
In the case of `Cn1c(=O)c2c(nc(NCCc3ccccc3)n2Cc2ccccc2)n(C)c1=O` it was -84.2% (active); in that of `CCOc1ccc(N(CC(=O)NCCc2ccc(OC)cc2)S(C)(=O)=O)cc1`, -24% (inactive).
In the case of `O=C(NCCCN1CCCC1=O)c1ccc(S(=O)(=O)Nc2ccccc2)cc1` it was -28.4% (inactive).
With `O=C(CCCn1c(=O)c2cccn2c2cccnc21)NCc1ccc(F)cc1`, the activity change, negative = inhibition is -18% (inactive).
The figure for `CCOC(=O)CN1C(C(=O)c2ccccc2)=C(OC(=O)C(C)(C)C)c2ccccc2S1(=O)=O` is -14% (inactive); for `CCO/C=C1\C(=O)N(c2ccc(OCC)cc2)C(=O)c2ccccc21` it is -9.21% (inactive); for `COc1ccccc1Cc1c(-c2ccc(Cl)cc2)nc2ccc(Cl)cn12` it is 13.1% (inactive).
In the case of `CCN(CC)CCNC(=O)c1cc2c(=O)oc3ccc(C)cc3c2s1` it was 3.23% (inactive); in that of `Cc1ccc2nc(COc3cccc(NC(=O)Nc4ccc(C)c(Cl)c4)c3)cc(=O)n2c1`, 26.6% (inactive); in that of `CC1CCCCN1CCCNC(=O)Cn1ncc2c([nH]c3ccccc32)c1=O` (stereo unspecified), 25.9% (inactive) and 24.1% (inactive).
The figure for `COc1cccc(CNS(=O)(=O)c2ccc3c(c2)CC(C)N3C(=O)C2CCC2)c1` (stereo unspecified) is -33.4% (inactive) and -60.7% (active); for `COc1ccc(C2c3ccc(O)cc3Oc3ncn(CCCO)c(=N)c32)cc1OC` (stereo unspecified) it is 0% (inactive); for `CC(=NCc1ccc2c(c1)OCO2)C1=C(O)c2ccccc2C1=O` it is 14.5% (inactive).
Consider `CC1CN(C(=S)Nc2ccc(S(N)(=O)=O)cc2)CC(C)O1` (stereo unspecified), for which the activity change, negative = inhibition is 70.7% (inactive).
The figure for `COc1ccc(NC(=O)c2cc3cc(C)ccc3n2C)cc1` is 5.58% (inactive); for `CCOC(=O)c1cc2c(=O)n3ccccc3nc2n(Cc2ccco2)c1=NC(=O)c1ccc(F)cc1` it is -0.814% (inactive); for `Cc1ccccc1NC(=O)Cn1c(=O)n(CCCCC(=O)NCc2ccccc2Cl)c(=O)c2ccccc21` it is 0.203% (inactive).
`Cc1ccc(NC(=O)c2cn3c4c(ccc(Cl)c4c2=O)OC(C)C3)cc1C` (stereo unspecified): the activity change, negative = inhibition was 0.532% (inactive).
The figure for `Cc1cc(C)c(C(=O)CSc2nc(C)cc(=O)[nH]2)c(C)c1` is 19% (inactive); for `CCc1ccccc1NC(=O)/C(=C/c1ccccc1)c1ccccc1` it is -13.4% (inactive); for `COc1ccccc1C(=O)NCCC(=O)N(C)Cc1cccnc1` it is 0% (inactive).
In the case of `O=C(Nc1ccc(F)cc1)Nc1nnc([C@H]2C[C@H](O)[C@@H](CO)O2)s1` it was 30.2% (inactive); in that of `CC(C)c1ccc(NC(=O)Cn2nnc(C(=O)NCCc3ccccc3)c2N)cc1`, 7.46% (inactive).
Take `CCOc1cc(/C=C(\C#N)C(=O)Nc2ccccc2C)ccc1OCc1cc(=O)n2nc(CC)sc2n1`: the activity change, negative = inhibition was -5.21% (inactive).
The figure for `Cc1ccc(NS(=O)(=O)c2ccc(C)c(NC(=O)COc3ccc4ccccc4c3)c2)c(C)c1` is -81.5% (active).
On to `COc1ccc(Br)cc1CNC(=O)c1cc(=O)[nH]c2ccc(S(=O)(=O)N3CCCC3)cc12`, for which the activity change, negative = inhibition is 37.6% (inactive).
The figure for `Cc1ccccc1OCCC(=O)OCC(=O)NC(C)c1ccccc1` (stereo unspecified) is 145% (inactive); for `Cc1nc(=O)c(-c2ccccc2)c(C)n1-c1ccc(Br)cc1` it is -37% (inactive); for `O=[N+]([O-])c1ccc(NC(=S)N2CCN(c3ccccn3)CC2)cc1` it is -38.3% (inactive).
Turning to `CCOC(=O)C(Cc1ccccc1)NC(=O)CCc1c(C)nc2c(c(C)nn2-c2ccc(C)c(C)c2)c1C` (stereo unspecified), the activity change, negative = inhibition is 35.7% (inactive).
For the molecule `O=C(CSc1nc2ccccc2nc1Cc1ccccc1)N1CCCCC1`, the activity change, negative = inhibition was -18.6% (inactive).
The figure for `COc1cc(OC)cc(-c2nc3ccccc3c(=O)n2NC(=O)c2cccnc2Cl)c1` is -24.5% (inactive); for `CC(C)(C)NC(=O)CSc1nc(-c2ccc(F)cc2)cc(C(F)(F)F)n1` it is -8.55% (inactive).
The figure for `Cc1ccc(CNC(=O)C2CCCN2C(=O)NCc2ccccc2)cc1` (stereo unspecified) is 1.11% (inactive); for `Cc1ccc(C(=O)Nc2ccc(C(=O)O)cc2)cc1S(=O)(=O)Nc1ccccc1` it is 6.44% (inactive); for `COc1ccc(N2CCN(C(=O)[C@@H](NC(=O)c3cc(OC)cc(OC)c3)C(C)C)CC2)cc1` it is -2.95% (inactive).
The figure for `CCS(=O)(=O)N1CCc2cc(C(=O)N3CCN(c4ccccc4OC)CC3)ccc21` is 10.3% (inactive); for `CCOC(=O)c1ccc(NC(=O)CC2C(=O)N(c3ccccc3)C(=O)N2Cc2cccs2)cc1` (stereo unspecified) it is 16.8% (inactive); for `CC12CCC(C(=O)N(NC(=O)c3ccccc3O)C1=O)C2(C)C` (stereo unspecified) it is -81.2% (active).
For `Cc1cc(C(=O)COc2ccccc2[N+](=O)[O-])c(C)n1-c1cccc(S(=O)(=O)N2CCOCC2)c1`, the activity change, negative = inhibition was -89.3% (active).
The figure for `CCOc1ccccc1NC(=O)COc1ccc(S(=O)(=O)N2CCCC2)cc1` is -21% (inactive); for `C=CCNC(=O)c1cc2nc(C3CC3)cc(C(F)F)n2n1` it is 37.6% (inactive); for `COc1cc(C(=O)N(Cc2ccc(C(C)C)cc2)C2CCS(=O)(=O)C2)cc(OC)c1OC` (stereo unspecified) it is 11.7% (inactive).
In the case of `O=C(CSc1ncnc2scc(-c3ccccc3)c12)NCc1ccc2c(c1)OCO2` it was -73.8% (active).
In the case of `O=C(NCc1ccco1)/C(=C\c1cccc([N+](=O)[O-])c1)NC(=O)c1ccco1` it was -72% (active); in that of `CCOC(=O)c1ccc(NC(=S)N2CCN(c3ccccn3)CC2)cc1`, 0.324% (inactive); in that of `O=C1CN(C(=O)Nc2ccccc2C(F)(F)F)C(c2ccccc2)c2c(sc3c2CCCC3)N1` (stereo unspecified), -16.6% (inactive).
In the case of `O=C(CN(c1ccc2c(c1)OCCO2)S(=O)(=O)c1ccccc1)Nc1ccc2c(c1)OCO2`, the activity change, negative = inhibition was -86.6% (active).
`CCCCS(=O)(=O)c1oc(-c2cccs2)nc1S(=O)(=O)c1ccccc1`: the activity change, negative = inhibition was -108% (active).
In the case of `Cc1ccc(CNC(=O)CSc2c(C)cnc3c2c(=O)n(C)c(=O)n3C)cc1` it was -25% (inactive).
